Assay outcomes from PubChem BioAssay.
APE1 inh: blocks human APE1 abasic DNA cleavage. Potency, µM (titrated, usually from 65.8 µM), without a hit: at the top dose activity change, negative = inhibition, most hits filed as inhibitors. P27695. AID 2517. 350,000 compounds, 0.35% hits. recombinant APE1, TAMRA/BHQ-2 abasic DNA cleavage fluorescence;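 note: potency is the fitted concentration of half-maximal effect; plate controls were vehicle for no effect and reference inhibitor for full effect; nearly all actives have a fitted effect of over 55% in size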
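Kinetic fluorescence read (525 ex/598 em nm, three reads 60 s apart) of AP-site incision; signal = third minus first read. Enzyme 0.75 nM, dual-labelled THF duplex 50 nM, compound preincubation 15 min RT.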
BLM helicase inh-1: Bloom syndrome helicase (human) inhibition; P54132; recombinant BLM DNA unwinding, fluorescence dequenching; Potency, µM (series often up to 56.1 µM), for inactives: at the highest dose activity change, negative = inhibition, usual class: inhibitors; 350,000 compounds, 0.2% hits; AID 2528;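 note: potency is the fitted concentration of half-maximal effect; plate controls were vehicle for no effect and no enzyme for full effect; nearly all actives have a fitted effect of over 35% in size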
WRN helicase inh-1: WRN helicase (human) inhibition; Q14191; WRN helicase unwinding, fluorescent forked duplex, kinetic; Potency, µM (top dose mostly 114 µM), without a hit: at the top dose activity change, negative = inhibition, actives largely listed as inhibitors; 360,000 compounds, 0.46% hits; AID 651768; note: potency is the fitted concentration of half-maximal effect; % is set by controls: 0 for no effect and ±100 for the full control effect; nearly all actives have a fitted effect of over 55% in size
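Screening of the MLSMR collection measured strand separation of a quenched forked DNA duplex (100 nM) by 20 nM WRN with 2 mM ATP, all final. Compounds were preincubated with enzyme 15 min at room temperature.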
ERG Ets-DNA blk: inhibitors of human ERG Ets domain-DNA interaction; P11308; fluorescence polarization, His-ERG Ets domain / labelled DNA; Potency, µM (series often up to 76.9 µM), inactives show top-dose FP activity, negative = inhibition, most hits filed as inhibitors; 370,000 compounds, 0.028% hits; AID 624246; active = well fitted inhibition curve with a large enough effect in the polarisation, with a control signal flat; inconclusive = small, poorly fitted or top-dose-only effect, or effect the other way, or a change in a side signal; inactive = no such curve, though single readings can be large or run the other way; the % refers to the polarisation;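 note: polarization taken with two DNA probes labelled with fluorescein and Texas red; potency is the fitted concentration of half-maximal effect; % of control where 0% means no effect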
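His-tagged ERG Ets domain (1 uM in the protein solution; 300mM KCl, 50mM Tris-HCl, 1mM EDTA, 1mM DTT, pH 7.5) received compound, then a probe mix of 5 nM fluorescein-DNA and 100nM Texas-615-DNA. Fluorescence polarization was read for both dyes.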
GCN5L2 inh-1: inhibitors of human GCN5L2 histone acetyltransferase | Q92830 | 390,000 compounds, 0.21% hits | Potency, µM (doses to about 58.9 µM), without a hit: top-dose activity change, negative = inhibition, hits mostly inhibitors | GCN5L2 HAT assay, ThioGlo1 CoA-SH fluorescence | AID 504327; note: potency is the fitted concentration of half-maximal effect; % is set by controls: 0 for no effect and ±100 for the full control effect
Target sequence (Q92830 whole entry, looked up): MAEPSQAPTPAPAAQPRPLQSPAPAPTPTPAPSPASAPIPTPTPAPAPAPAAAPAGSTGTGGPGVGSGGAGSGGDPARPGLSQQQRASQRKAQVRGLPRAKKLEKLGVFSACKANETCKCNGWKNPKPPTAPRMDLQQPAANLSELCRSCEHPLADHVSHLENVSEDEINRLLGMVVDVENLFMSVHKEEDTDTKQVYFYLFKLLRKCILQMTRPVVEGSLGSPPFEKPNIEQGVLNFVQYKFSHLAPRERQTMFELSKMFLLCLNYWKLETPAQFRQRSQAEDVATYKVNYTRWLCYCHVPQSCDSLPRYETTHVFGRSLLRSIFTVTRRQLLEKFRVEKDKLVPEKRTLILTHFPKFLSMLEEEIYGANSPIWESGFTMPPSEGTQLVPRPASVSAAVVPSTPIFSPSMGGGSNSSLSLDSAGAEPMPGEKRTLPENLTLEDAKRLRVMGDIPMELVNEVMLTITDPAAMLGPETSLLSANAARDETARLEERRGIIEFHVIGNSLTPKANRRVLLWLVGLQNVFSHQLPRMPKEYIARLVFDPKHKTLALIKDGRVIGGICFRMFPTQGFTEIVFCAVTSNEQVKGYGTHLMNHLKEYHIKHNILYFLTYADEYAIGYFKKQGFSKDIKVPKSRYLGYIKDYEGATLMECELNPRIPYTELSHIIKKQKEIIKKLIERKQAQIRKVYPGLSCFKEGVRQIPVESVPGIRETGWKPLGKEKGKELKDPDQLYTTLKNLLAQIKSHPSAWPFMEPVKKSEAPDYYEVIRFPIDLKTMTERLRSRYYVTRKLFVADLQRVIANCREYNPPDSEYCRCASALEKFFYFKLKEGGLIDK
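ThioGlo1-coupled HAT assay: 20nM GCN5L2, 70uM acetyl-CoA, 75uM H3(1-25) peptide, pH 7.5. Fluorescence read at 340/540nm at start and after 20 min at room temperature.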
RECQ1 inh-1: blocks DNA unwinding by human RECQ1 | Potency, µM (titrated, usually from 57.3 µM), for inactives: at the highest dose activity, negative = inhibition, most hits filed as inhibitors | 240,000 compounds, 0.54% hits | AID 2549 | RECQ1 DNA unwinding, red fluorescence kinetic read;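 note: potency is the fitted concentration of half-maximal effect; plate controls were vehicle for no effect and no enzyme for full effect; nearly all actives have a fitted effect of over 30% in size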
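RECQ1T1 50 nM; forked duplex (20 bp + 30-nt ss tails) 200 nM, ATP 2 mM final; pH 8.0, 2 mM MgCl2, 2.5 ug/ml poly(dI-dC); 15 min compound preincubation; discontinuous kinetic read over 2 h at RT.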
BLM inh: confirmation of inhibitors of human Bloom syndrome helicase BLM; shares compounds with BLM helicase inh-1; BLM DNA unwinding, fluorescence quenching, biochemical; Potency, µM, for inactives: max response, negative = inhibition, most hits filed as inhibitors; 220 compounds, 40% hits;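 note: strand separation dequenches TAMRA so unwinding raises red fluorescence; potency is the fitted concentration of half-maximal effect; series mostly up to about 69 µM; % is set by controls: 0 for no effect and ±100 for the full control effect; nearly all actives have a fitted effect of over 45% in size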
RECQ1 conf: confirmation of human RECQ1 helicase inhibitors; shares compounds with RECQ1 inh-1; 610 compounds, 28% hits; RECQ1 helicase DNA unwinding, fluorescence; Potency, µM (top dose mostly 229 µM), for the others: top-dose activity change, negative = inhibition, most hits filed as inhibitors; note: potency is the fitted concentration of half-maximal effect; % is set by controls: 0 for no effect and ±100 for the full control effect; nearly all actives have a fitted effect of over 45% in size
ADP FP counter: counter-screen for RECQ1 inhibitors: ADP displacement; shares compounds with RECQ1 inh-1; ADP fluorescence polarization displacement counterscreen; Potency, µM (titrated, usually from 228 µM), without a hit: at the highest dose activity change, negative = inhibition, actives largely listed as inhibitors; 530 compounds, 27% hits; AID 2711; note: potency is the fitted concentration of half-maximal effect; % is set by controls: 0 for no effect and ±100 for the full control effect; nearly all actives have a fitted effect of over 45% in size
RECQ1 inh-2: RECQ1 helicase inhibition confirmed, round 2 | 1,100 compounds, 15% hits | shares compounds with RECQ1 inh-1 | recombinant RECQ1 DNA unwinding, red fluorescence | Potency, µM (series often up to 119 µM), inactives show top-dose activity, negative = inhibition, hits mostly inhibitors; note: potency is the fitted concentration of half-maximal effect; % is set by controls: 0 for no effect and ±100 for the full control effect; nearly all actives have a fitted effect of over 50% in size
GCN5L2 inh-2: human KAT2A HAT inhibition, hit confirmation | Potency, µM, most hits filed as inhibitors | GCN5L2 HAT, ThioGlo1 CoA fluorescence, 20 min | 140 compounds, 70% hits | shares compounds with GCN5L2 inh-1
WRN helicase inh-2: confirmation of human WRN helicase inhibitors; AID 720497; shares compounds with WRN helicase inh-1; WRN helicase DNA unwinding, fluorescence kinetic; Potency, µM (titrated, usually from 57.1 µM), for inactives: top-dose activity, negative = inhibition, usual class: inhibitors; 610 compounds, 63% hits; note: potency is the fitted concentration of half-maximal effect; nearly all actives have a fitted effect of over 65% in size
TO DNA binding: binds DNA, flagged in WRN inhibitor counterscreen | AID 720499 | shares compounds with WRN helicase inh-1 | Potency, µM (series often up to 57.1 µM), without a hit: at the highest dose activity change, negative = inhibition, usual class: inhibitors | 610 compounds, 10% hits | thiazole orange DNA binding displacement, fluorescence;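 note: drop in dye fluorescence marks compound binding to DNA; potency is the fitted concentration of half-maximal effect; % is set by controls: 0 for no effect and ±100 for the full control effect; nearly all actives have a fitted effect of over 60% in size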
BLM helicase inh-2: blocks human BLM helicase in WRN counterscreen; shares compounds with WRN helicase inh-1; Recombinant BLM helicase DNA unwinding, red fluorescence; Potency, µM (titrated, usually from 57.1 µM), for the others: at the top dose activity change, negative = inhibition, actives largely listed as inhibitors; 610 compounds, 60% hits; AID 720503; note: potency is the fitted concentration of half-maximal effect; nearly all actives have a fitted effect of over 60% in size
An asterisk follows results filed as active; i = inactive; ? = inconclusive; nt = no result given; [ ] = another dose, or the depositor's remark. Sampled rows, rich in hits. Any-hit rate of the full collection: about 0.88%. Unless noted, calls come from the whole dose curve; as a rule, active = well fitted curve in the direction sought with a large enough effect; inconclusive = small, poorly fitted or top-dose-only effect, or another doubt; inactive = no such curve, though single readings can be large; an effect the other way counts as inactive or inconclusive.

SMILES	APE1 inh	BLM helicase inh-1	WRN helicase inh-1	ERG Ets-DNA blk	GCN5L2 inh-1	RECQ1 inh-1	BLM inh	RECQ1 conf	WRN helicase inh-2	TO DNA binding	BLM helicase inh-2	others
O=C(O)c1ccc(S(=O)(=O)/N=C2\C=C(Nc3ccccc3F)C(=O)c3ccccc32)cc1	17%	8.9µM*	40µM*	3%	-10%	nt	16µM*	nt	?	-26%	?
COc1ccc(NC(=O)CCNS(=O)(=O)c2ccc3c(c2)CCC(=O)N3)cc1	2%	-1%	-3%	4%	-1%	-4%	nt	14%	nt	nt	nt	ADP FP counter=?
Cc1cc(C)n2c(SCC(=O)Nc3c(C)n(C)n(-c4ccccc4)c3=O)nnc2n1	-2%	-2%	-4%	9%	-4%	-6%	nt	18%	nt	nt	nt	ADP FP counter=7%
Cc1nc2c(ccc3nc(NC(=O)c4ccc5c(c4)OCCO5)sc32)s1	-3%	-24%	?	nt	-3%	20µM*	30µM*	nt	nt	nt	nt	ADP FP counter=44%[91.9 µM];RECQ1 inh-2=45µM*
CCCN1CCC(=O)N(C(CSc2ccc(Br)cc2)c2ccccc2)CC1 (centres undefined)	-3%	-4%	nt	nt	nt	12%	nt	nt	nt	nt	nt
CCOc1ccccc1/C=C(\NC(=O)c1ccccc1)C(=O)NCCC(=O)O	-3%	6%	-27%[57.1 µM]	-3%	2%	-16%	nt	0%	nt	nt	nt	ADP FP counter=2%
O=C(CSc1nc2ccccc2n1CCc1ccccc1)c1ccc(O)c(O)c1	0.89µM*	11µM*	7.9µM*	-3%	?	7.1µM*	19µM*	45µM*	6.8µM*	17µM*	1.5µM*	RECQ1 inh-2=?
CNc1ccccc1C(C)(C)c1cc(-c2cccc([N+](=O)[O-])c2)no1	14%	-7%	-12%	10%	-20%	-8%	nt	nt	nt	nt	nt
O=C(O)COc1ccc(/C=N/NC(=O)c2ccc(-c3csc(Nc4ccc(Cl)cc4)n3)cc2)cc1	3.5µM*	3.5µM*	13µM*	10%	-15%	11µM*	8.1µM*	7.1µM*	4.3µM*	5.4µM*	0.86µM*	ADP FP counter=?
CC1(C)Cc2c(C#N)c(N3CCN(C(=O)c4ccccc4Cl)CC3)nc(-c3ccco3)c2CS1	-11%	14µM*	35µM*	5%	?	-21%	?	nt	-13%	2%	?
CN1CCN(c2ccc(Nc3c4ccccc4nc4ccccc34)cc2)CC1	22µM*	20µM*	nt	nt	-5%	13µM*	32µM*	11µM*	6.1µM*	7.6µM*	24µM*	ADP FP counter=35µM*
CN(c1ccccc1)c1ccc(/C=C(\CCC(=O)O)c2nc3ccccc3s2)cc1[N+](=O)[O-]	?	22µM*	27µM*	nt	?	?	36µM*	nt	22µM*	27µM*	8.6µM*	RECQ1 inh-2=13µM*;GCN5L2 inh-2=20*
O=C(CNS(=O)(=O)c1c(Cl)cccc1Cl)OCC(=O)c1ccc[nH]1	7%	-26%	-4%[11.6 µM]	2%	-6%	?	nt	nt	nt	nt	nt	RECQ1 inh-2=-23%
Cc1ccc(SCc2cc(=O)c3c(=O)n(-c4ccccc4)[nH]c3[nH]2)cc1	?	16µM*	?	-10%	?	?	5%	nt	nt	nt	nt	RECQ1 inh-2=-7%
Cc1ccn2c(c1)nc(=O)c1cc(S(=O)(=O)N3CCC(C)CC3)c(Cl)cc12	nt	-2%	nt	1%	0%	nt	nt	nt	nt	nt	nt
O=C(COC(=O)c1c2c(nc3ccccc13)/C(=C/c1ccco1)CC2)NC1CCCC1	?	8.9µM*	32µM*	2%	13µM*	?	?	nt	nt	nt	nt	GCN5L2 inh-2=7.3*
CC1(C)C(=O)NC2=C1C(=O)C(=O)c1ccccc12	?	2.5µM*	nt	nt	12%	8.9µM*	5.1µM*	0.5µM*	nt	nt	nt	ADP FP counter=8.9µM*
CCOC1=C2CN(S(=O)(=O)c3ccc(C)cc3)[C@H](c3ccccc3)C[C@@H]2N(S(=O)(=O)c2ccc(C)cc2)[C@H](c2cccs2)C1	nt	nt	-9%	nt	nt	nt	nt	nt	nt	nt	nt
CN(C)c1ccc(/C=C/c2ccc3c4ccccc4ccc3[n+]2-c2ccccc2)cc1	-3%	?	13µM*	150%	-6%	20µM*	68µM*	22µM*	nt	nt	nt
